# Assay results taken from ChEMBL document CHEMBL2218924, “A broad activity screen in support of a chemogenomic map for kinase signalling research and drug discovery” (Biochem J, 2013).
# Legend:
# [1] = molecular target: Mitogen-activated protein kinase 10 (Homo sapiens) (UniProt P53779); details: at 10 µM
# [2] = molecular target: Vascular endothelial growth factor receptor 2 (Homo sapiens) (UniProt P35968); details: at 1 µM
# [3] = molecular target: Vascular endothelial growth factor receptor 2 (Homo sapiens) (UniProt P35968); details: at 10 µM
# [4] = molecular target: LIM domain kinase 1 (Homo sapiens) (UniProt P53667); details: at 10 µM
# Sequence of LIM domain kinase 1 (Homo sapiens) (P53667 whole entry, looked up, the tested form may be a part): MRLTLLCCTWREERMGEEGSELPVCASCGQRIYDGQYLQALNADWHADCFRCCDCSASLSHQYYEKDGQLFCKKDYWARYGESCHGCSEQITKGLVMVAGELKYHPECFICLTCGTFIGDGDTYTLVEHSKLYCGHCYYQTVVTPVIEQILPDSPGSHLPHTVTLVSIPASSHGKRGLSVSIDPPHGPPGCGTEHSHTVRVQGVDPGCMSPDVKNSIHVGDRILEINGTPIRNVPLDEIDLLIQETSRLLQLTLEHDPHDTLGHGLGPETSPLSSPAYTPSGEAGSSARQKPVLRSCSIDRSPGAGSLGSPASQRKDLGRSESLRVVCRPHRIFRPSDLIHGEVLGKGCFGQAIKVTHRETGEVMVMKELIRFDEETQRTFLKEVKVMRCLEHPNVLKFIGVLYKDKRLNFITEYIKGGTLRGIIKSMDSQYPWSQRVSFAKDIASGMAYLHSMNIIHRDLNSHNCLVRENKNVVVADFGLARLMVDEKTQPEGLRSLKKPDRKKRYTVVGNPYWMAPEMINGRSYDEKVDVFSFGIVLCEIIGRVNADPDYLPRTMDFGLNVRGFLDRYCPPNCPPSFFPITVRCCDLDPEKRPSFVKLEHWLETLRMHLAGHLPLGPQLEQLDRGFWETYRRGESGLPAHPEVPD
# [5] = molecular target: Serine/threonine-protein kinase 10 (Homo sapiens) (UniProt O94804); details: at 1 µM
# [6] = molecular target: Serine/threonine-protein kinase 10 (Homo sapiens) (UniProt O94804); details: at 10 µM
# [7] = molecular target: Tyrosine-protein kinase Lck (Homo sapiens) (UniProt P06239); details: at 1 µM
# Sequence of Tyrosine-protein kinase Lck (Homo sapiens) (P06239 2-509 limits assumed): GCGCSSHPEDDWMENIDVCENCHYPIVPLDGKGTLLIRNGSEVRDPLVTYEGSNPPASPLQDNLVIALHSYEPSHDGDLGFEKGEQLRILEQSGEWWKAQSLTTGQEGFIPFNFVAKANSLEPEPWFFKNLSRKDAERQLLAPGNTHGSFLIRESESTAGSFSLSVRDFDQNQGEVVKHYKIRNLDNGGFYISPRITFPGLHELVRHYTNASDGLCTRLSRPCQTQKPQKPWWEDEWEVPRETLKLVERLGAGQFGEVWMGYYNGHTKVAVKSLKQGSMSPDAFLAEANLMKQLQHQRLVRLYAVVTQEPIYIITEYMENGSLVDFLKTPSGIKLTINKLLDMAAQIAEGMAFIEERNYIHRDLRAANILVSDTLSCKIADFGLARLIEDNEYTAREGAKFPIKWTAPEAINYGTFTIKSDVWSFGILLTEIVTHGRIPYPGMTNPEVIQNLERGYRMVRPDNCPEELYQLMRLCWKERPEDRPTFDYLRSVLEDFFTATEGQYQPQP
# [8] = molecular target: Tyrosine-protein kinase Lck (Homo sapiens) (UniProt P06239); details: at 10 µM
# [9] = molecular target: Tyrosine-protein kinase Lck (Homo sapiens) (UniProt P06239); details: at 1 µM; remark: listed apart in the source
# [10] = molecular target: Tyrosine-protein kinase Lck (Homo sapiens) (UniProt P06239); details: at 10 µM; remark: listed apart in the source
# [11] = molecular target: Tyrosine-protein kinase Lyn (Homo sapiens) (UniProt P07948); details: at 1 µM
# Sequence of Tyrosine-protein kinase Lyn (Homo sapiens) (P07948 2-512 limits assumed): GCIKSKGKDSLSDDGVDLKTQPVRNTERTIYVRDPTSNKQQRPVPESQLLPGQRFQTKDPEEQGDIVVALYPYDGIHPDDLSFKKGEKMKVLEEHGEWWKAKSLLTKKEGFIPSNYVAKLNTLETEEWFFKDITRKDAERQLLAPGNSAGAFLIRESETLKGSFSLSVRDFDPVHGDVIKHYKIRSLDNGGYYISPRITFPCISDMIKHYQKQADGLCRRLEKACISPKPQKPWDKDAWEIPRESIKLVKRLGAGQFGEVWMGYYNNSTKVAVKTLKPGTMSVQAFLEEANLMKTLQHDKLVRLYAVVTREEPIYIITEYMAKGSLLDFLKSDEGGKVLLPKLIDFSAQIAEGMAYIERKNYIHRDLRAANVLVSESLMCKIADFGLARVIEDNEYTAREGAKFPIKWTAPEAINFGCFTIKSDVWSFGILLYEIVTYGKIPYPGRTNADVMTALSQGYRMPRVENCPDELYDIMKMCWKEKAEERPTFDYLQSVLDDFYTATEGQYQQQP
# [12] = molecular target: Tyrosine-protein kinase Lyn (Homo sapiens) (UniProt P07948); details: at 10 µM
# [13] = molecular target: Mitogen-activated protein kinase 3 (Homo sapiens) (UniProt P27361); details: at 1 µM
# Sequence of Mitogen-activated protein kinase 3 (Homo sapiens) (P27361 whole entry): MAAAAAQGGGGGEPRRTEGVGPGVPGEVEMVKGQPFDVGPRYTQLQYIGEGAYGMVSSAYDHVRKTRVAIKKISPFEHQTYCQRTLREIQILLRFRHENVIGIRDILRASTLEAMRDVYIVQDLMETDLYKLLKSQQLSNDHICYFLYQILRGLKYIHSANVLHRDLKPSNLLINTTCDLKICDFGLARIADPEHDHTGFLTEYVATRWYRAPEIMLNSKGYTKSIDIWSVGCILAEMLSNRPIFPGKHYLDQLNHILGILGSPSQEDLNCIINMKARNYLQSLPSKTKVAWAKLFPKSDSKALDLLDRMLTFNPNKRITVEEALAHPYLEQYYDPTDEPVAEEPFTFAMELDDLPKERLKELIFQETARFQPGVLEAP
# [14] = molecular target: Mitogen-activated protein kinase 3 (Homo sapiens) (UniProt P27361); details: at 10 µM
# [15] = molecular target: MAP kinase-activated protein kinase 2 (Homo sapiens) (UniProt P49137); details: at 1 µM
# Sequence of MAP kinase-activated protein kinase 2 (Homo sapiens) (P49137 whole entry, looked up): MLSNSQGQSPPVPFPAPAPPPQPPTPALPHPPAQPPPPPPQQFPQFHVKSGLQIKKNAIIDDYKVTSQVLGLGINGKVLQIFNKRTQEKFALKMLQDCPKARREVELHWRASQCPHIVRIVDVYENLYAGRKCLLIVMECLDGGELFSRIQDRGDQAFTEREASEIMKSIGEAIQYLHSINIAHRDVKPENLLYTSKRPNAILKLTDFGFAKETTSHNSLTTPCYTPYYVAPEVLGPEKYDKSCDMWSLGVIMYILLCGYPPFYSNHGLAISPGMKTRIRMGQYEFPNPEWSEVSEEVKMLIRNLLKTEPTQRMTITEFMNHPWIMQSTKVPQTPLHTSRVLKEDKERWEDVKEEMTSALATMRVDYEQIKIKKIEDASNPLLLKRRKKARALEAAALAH
# [16] = molecular target: T1, Serine/threonine-protein kinase STK11 (Homo sapiens) (UniProt Q15831); details: at 1 µM
# T1 sequence (whole entry): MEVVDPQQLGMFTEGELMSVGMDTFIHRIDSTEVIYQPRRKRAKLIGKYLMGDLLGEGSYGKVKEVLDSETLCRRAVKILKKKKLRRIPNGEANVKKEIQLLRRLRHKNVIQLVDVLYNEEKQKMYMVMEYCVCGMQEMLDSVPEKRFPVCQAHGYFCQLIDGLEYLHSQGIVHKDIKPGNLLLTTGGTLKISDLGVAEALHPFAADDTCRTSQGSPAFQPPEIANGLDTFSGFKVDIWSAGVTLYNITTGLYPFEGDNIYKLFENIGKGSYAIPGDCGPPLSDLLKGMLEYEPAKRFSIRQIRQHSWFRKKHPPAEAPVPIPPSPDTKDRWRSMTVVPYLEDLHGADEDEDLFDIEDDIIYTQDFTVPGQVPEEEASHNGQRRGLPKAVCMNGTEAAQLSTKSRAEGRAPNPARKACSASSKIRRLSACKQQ
# [17] = molecular target: Mitogen-activated protein kinase 1 (Homo sapiens) (UniProt P28482); details: at 10 µM
# Sequence of Mitogen-activated protein kinase 1 (Homo sapiens) (P28482 whole entry): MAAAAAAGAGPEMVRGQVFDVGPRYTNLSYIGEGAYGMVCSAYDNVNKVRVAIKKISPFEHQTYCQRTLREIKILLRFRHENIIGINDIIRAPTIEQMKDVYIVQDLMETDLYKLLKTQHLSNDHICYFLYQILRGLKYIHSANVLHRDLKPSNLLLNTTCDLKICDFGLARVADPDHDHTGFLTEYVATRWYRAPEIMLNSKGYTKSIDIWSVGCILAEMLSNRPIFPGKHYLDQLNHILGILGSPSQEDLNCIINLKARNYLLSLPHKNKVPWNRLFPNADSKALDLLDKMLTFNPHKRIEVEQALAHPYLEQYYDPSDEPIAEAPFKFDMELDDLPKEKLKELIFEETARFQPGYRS
# [18] = molecular target: T1, Serine/threonine-protein kinase STK11 (Homo sapiens); details: at 10 µM
# [19] = molecular target: LIM domain kinase 1 (Homo sapiens) (UniProt P53667); details: at 1 µM
# [20] = molecular target: Mitogen-activated protein kinase 1 (Homo sapiens) (UniProt P28482); details: at 1 µM
# Sequence of Vascular endothelial growth factor receptor 2 (Homo sapiens) (P35968 whole entry, the tested form may be a part): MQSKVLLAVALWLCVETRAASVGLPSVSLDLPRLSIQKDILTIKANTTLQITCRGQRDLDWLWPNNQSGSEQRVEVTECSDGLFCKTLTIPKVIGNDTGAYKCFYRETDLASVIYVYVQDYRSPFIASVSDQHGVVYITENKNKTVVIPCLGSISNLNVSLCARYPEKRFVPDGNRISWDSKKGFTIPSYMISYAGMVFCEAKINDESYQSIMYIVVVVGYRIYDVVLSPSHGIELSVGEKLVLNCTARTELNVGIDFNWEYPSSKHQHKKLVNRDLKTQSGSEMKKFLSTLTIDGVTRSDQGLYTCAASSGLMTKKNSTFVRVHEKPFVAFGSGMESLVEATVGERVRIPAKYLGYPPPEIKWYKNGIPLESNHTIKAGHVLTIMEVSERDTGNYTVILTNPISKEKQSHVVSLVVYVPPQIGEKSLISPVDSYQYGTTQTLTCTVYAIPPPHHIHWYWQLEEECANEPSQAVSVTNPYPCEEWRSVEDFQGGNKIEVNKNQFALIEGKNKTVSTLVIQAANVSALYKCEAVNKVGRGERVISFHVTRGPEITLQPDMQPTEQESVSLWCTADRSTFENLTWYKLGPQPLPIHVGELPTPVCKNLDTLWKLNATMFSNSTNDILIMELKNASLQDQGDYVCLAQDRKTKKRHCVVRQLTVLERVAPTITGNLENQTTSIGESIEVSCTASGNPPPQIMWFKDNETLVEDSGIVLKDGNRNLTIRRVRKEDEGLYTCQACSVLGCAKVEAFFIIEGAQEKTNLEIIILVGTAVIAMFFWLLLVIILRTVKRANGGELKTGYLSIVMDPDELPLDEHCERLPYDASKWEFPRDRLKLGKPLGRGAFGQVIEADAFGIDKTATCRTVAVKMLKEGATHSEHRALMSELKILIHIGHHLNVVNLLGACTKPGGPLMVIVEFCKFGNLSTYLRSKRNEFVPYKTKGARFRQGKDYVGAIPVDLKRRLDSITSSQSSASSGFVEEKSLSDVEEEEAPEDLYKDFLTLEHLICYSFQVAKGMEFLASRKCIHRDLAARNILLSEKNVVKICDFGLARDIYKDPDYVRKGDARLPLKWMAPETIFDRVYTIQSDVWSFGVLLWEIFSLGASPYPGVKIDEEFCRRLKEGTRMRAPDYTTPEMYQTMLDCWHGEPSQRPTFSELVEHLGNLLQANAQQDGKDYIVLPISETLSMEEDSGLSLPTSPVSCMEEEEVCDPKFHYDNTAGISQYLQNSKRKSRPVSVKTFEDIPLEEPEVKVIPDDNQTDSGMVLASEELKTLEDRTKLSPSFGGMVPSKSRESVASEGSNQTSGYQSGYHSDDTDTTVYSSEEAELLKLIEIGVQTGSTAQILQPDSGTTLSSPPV
# Sequence of Mitogen-activated protein kinase 10 (Homo sapiens) (P53779 whole entry): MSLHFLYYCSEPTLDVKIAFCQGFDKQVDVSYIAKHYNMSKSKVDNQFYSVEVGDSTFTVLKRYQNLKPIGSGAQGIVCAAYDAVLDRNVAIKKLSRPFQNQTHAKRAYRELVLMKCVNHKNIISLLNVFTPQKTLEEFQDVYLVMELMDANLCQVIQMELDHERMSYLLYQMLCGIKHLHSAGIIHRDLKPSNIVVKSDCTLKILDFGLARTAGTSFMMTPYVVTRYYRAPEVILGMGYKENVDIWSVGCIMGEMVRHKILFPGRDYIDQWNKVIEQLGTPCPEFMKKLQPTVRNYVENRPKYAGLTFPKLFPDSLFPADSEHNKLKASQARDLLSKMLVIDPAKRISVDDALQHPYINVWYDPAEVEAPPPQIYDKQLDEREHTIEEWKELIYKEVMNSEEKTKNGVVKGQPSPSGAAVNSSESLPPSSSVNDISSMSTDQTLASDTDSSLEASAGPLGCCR
smiles,measurement,setting,value
O=C(c1ccccc1)c1ccc(N2CCOCC2)cc1O,residual activity,[1],53%
same,residual activity,[2],99%
same,residual activity,[3],96%
same,residual activity,[4],80%
same,residual activity,[5],91%
same,residual activity,[6],91%
same,residual activity,[7],137%
same,residual activity,[8],94%
same,residual activity,[9],96%
same,residual activity,[10],78%
same,residual activity,[11],85%
same,residual activity,[12],72%
same,residual activity,[13],90%
same,residual activity,[14],89%
same,residual activity,[15],73%
O=S(=O)(c1cccc2cnccc12)N1CCCNCC1,residual activity,[16],100%
same,residual activity,[11],83%
same,residual activity,[17],80%
COc1ccc(-c2cnc3c(-c4ccsc4)cnn3c2)cc1,residual activity,[2],88%
same,residual activity,[3],68%
same,residual activity,[7],139%
same,residual activity,[8],123%
same,residual activity,[9],93%
same,residual activity,[10],91%
same,residual activity,[11],98%
same,residual activity,[12],95%
same,residual activity,[13],84%
same,residual activity,[14],91%
same,residual activity,[15],91%
CSc1nc(-c2ccc(F)cc2)c(-c2ccnc(NC(C)c3ccccc3)c2)[nH]1 (stereo not given),residual activity,[1],-3%
same,residual activity,[3],87%
same,residual activity,[4],71%
same,residual activity,[18],98%
same,residual activity,[6],96%
same,residual activity,[7],85%
same,residual activity,[8],62%
same,residual activity,[10],37%
same,residual activity,[11],52%
same,residual activity,[12],29%
same,residual activity,[15],79%
O=C1Cc2c([nH]c3ccc(Br)cc23)-c2ccccc2N1,residual activity,[2],74%
same,residual activity,[3],31%
same,residual activity,[19],89%
same,residual activity,[4],80%
same,residual activity,[16],97%
same,residual activity,[18],95%
same,residual activity,[5],96%
same,residual activity,[6],56%
same,residual activity,[11],10%
same,residual activity,[12],1%
O=c1c(-c2ccc(F)cc2)c(-c2ccncc2)[nH]n1-c1ccc(Cl)cc1,residual activity,[1],-2%
same,residual activity,[2],102%
same,residual activity,[3],54%
same,residual activity,[6],99%
same,residual activity,[11],75%
same,residual activity,[12],38%
same,residual activity,[14],66%
same,residual activity,[20],122%
Fc1ccc(-c2nc3n(c2-c2ccncc2)CCS3)cc1,residual activity,[1],7%
same,residual activity,[6],99%
same,residual activity,[10],75%
same,residual activity,[11],98%
same,residual activity,[12],74%
same,residual activity,[13],138%
same,residual activity,[14],92%
COc1ccc(Cl)cc1NC(=O)Nc1cc(C)nc2ccccc12,residual activity,[1],78%
same,residual activity,[18],95%
same,residual activity,[5],96%
same,residual activity,[6],96%
same,residual activity,[11],89%
same,residual activity,[12],87%
same,residual activity,[15],80%
Nc1nccc(-c2c(-c3ccc(F)cc3)ncn2C2CCNCC2)n1,residual activity,[1],22%
same,residual activity,[19],64%
same,residual activity,[4],25%
same,residual activity,[11],50%
same,residual activity,[12],6%
same,residual activity,[14],35%
Nc1n[nH]c2nc3ccccc3nc12,residual activity,[1],66%
same,residual activity,[19],89%
same,residual activity,[4],67%
same,residual activity,[16],126%
same,residual activity,[18],88%
same,residual activity,[5],88%
same,residual activity,[6],78%
same,residual activity,[11],75%
same,residual activity,[12],67%
same,residual activity,[20],123%
Oc1cccc(-c2nc(N3CCOCC3)c3oc4ncccc4c3n2)c1,residual activity,[5],96%
same,residual activity,[6],87%
same,residual activity,[11],99%
same,residual activity,[12],57%
same,residual activity,[13],83%
same,residual activity,[14],87%
same,residual activity,[20],122%
same,residual activity,[17],119%
same,residual activity,[15],81%
O=C(Nc1nc2ccccc2n1CCN1CCOCC1)c1cccc([N+](=O)[O-])c1,residual activity,[19],105%
same,residual activity,[4],88%
same,residual activity,[16],100%
same,residual activity,[18],100%
same,residual activity,[12],87%
CCN1/C(=C/C(C)=O)Sc2ccc(OC)cc21,residual activity,[1],64%
same,residual activity,[11],49%
same,residual activity,[12],37%
COc1ccc(COc2ccc(Cc3cnc(N)nc3N)cc2OC)cc1,residual activity,[7],110%
same,residual activity,[8],77%
same,residual activity,[13],100%
same,residual activity,[14],76%
N#C/C(=C1/Nc2ccccc2S1)c1ccnc(NCCc2cccnc2)n1,residual activity,[16],96%
same,residual activity,[18],81%
same,residual activity,[5],78%
same,residual activity,[6],39%
same,residual activity,[12],15%
CC(C)N(CCC(=O)c1ccc2ccccc2c1)Cc1ccccc1,residual activity,[1],84%
same,residual activity,[3],85%
same,residual activity,[4],85%
same,residual activity,[8],77%
same,residual activity,[13],85%
same,residual activity,[14],76%
CN([C@@H](Cc1ccc(OS(=O)(=O)c2cccc3cnccc23)cc1)C(=O)N1CCN(c2ccccc2)CC1)S(=O)(=O)c1cccc2cnccc12,residual activity,[1],75%
same,residual activity,[19],99%
same,residual activity,[4],86%
same,residual activity,[7],144%
same,residual activity,[9],113%
same,residual activity,[11],78%
same,residual activity,[12],59%
N#Cc1c(NC(=O)c2cccc3ccccc23)sc2c1CCCC2,residual activity,[1],0%
same,residual activity,[3],96%
same,residual activity,[19],92%
same,residual activity,[4],82%
same,residual activity,[16],86%
same,residual activity,[18],93%
same,residual activity,[5],90%
same,residual activity,[6],92%
same,residual activity,[11],90%
same,residual activity,[12],62%
same,residual activity,[17],92%
O=S(=O)(NCCNC/C=C/c1ccc(Br)cc1)c1cccc2cnccc12,residual activity,[3],62%
same,residual activity,[19],79%
same,residual activity,[4],29%
same,residual activity,[5],71%
same,residual activity,[6],53%
same,residual activity,[12],49%
same,residual activity,[14],70%
O=c1cc(N2CCOCC2)oc2c(-c3ccccc3)cccc12,residual activity,[19],101%
same,residual activity,[4],80%
same,residual activity,[12],74%
same,residual activity,[13],78%
same,residual activity,[14],73%
O=C(Nc1ccc(Cl)cc1)c1ccccc1NCc1ccncc1,residual activity,[1],123%
same,residual activity,[2],3%
same,residual activity,[3],4%
same,residual activity,[16],101%
same,residual activity,[18],99%
same,residual activity,[5],82%
same,residual activity,[6],64%
same,residual activity,[11],30%
same,residual activity,[12],2%
same,residual activity,[13],77%
same,residual activity,[14],80%
O=C1Nc2ccccc2/C1=C\c1c(Cl)[nH]c2ccccc12,residual activity,[1],47%
same,residual activity,[3],30%
same,residual activity,[4],71%
same,residual activity,[5],84%
same,residual activity,[6],36%
same,residual activity,[7],83%
same,residual activity,[8],48%
same,residual activity,[10],55%
same,residual activity,[12],62%
same,residual activity,[20],121%
CCOC(=O)c1c(C)[nH]c(/C=C2\C(=O)Nc3ccccc32)c1C,residual activity,[2],16%
same,residual activity,[3],28%
same,residual activity,[11],50%
same,residual activity,[12],26%
same,residual activity,[13],81%
same,residual activity,[14],91%
same,residual activity,[20],100%
same,residual activity,[17],96%
COc1ccc(CNC(=O)Nc2ncc([N+](=O)[O-])s2)cc1,residual activity,[1],57%
same,residual activity,[7],80%
same,residual activity,[8],37%
same,residual activity,[9],6%
same,residual activity,[10],9%
same,residual activity,[20],120%
same,residual activity,[17],101%
CC(C)[C@H](CO)Nc1nc(Nc2cc(N)cc(Cl)c2)c2ncn(C(C)C)c2n1,residual activity,[1],67%
same,residual activity,[4],85%
same,residual activity,[18],72%
same,residual activity,[5],57%
same,residual activity,[6],17%
same,residual activity,[11],9%
same,residual activity,[12],-1%
same,residual activity,[13],91%
same,residual activity,[14],82%
same,residual activity,[17],66%
same,residual activity,[15],89%
NC(=O)c1cccc(-c2cc(Nc3ccc(OC(F)(F)F)cc3)ncn2)c1,residual activity,[2],100%
same,residual activity,[3],89%
same,residual activity,[4],94%
same,residual activity,[16],95%
same,residual activity,[18],98%
same,residual activity,[7],139%
same,residual activity,[9],92%
same,residual activity,[10],91%
same,residual activity,[11],97%
same,residual activity,[12],82%
CCOc1nc(NC(=O)Cc2cc(OC)ccc2OC)cc(N)c1C#N,residual activity,[1],-2%
same,residual activity,[11],69%
same,residual activity,[12],59%
